uPA generation – qHTS for Inhibitors of Cell Surface uPA Generation | cell surface uPA generation assay, qHTS | Potency, µM (series often up to 38.3 µM), without a hit: at the top dose activity change, negative = inhibition, usual class: inhibitors | 0.31% of 330,000 active; active = well fitted inhibition curve with a large enough effect; inconclusive = small, poorly fitted or top-dose-only effect; inactive = no such curve, though single readings can be large or run the other way; tested in mouse RAW 264.7 cells; also: potency is read from the fitted curve at half-maximal effect; % is scaled to controls: 0 for no effect and ±100 for the full control effect; nearly all actives have a fitted effect of over 55% in size
TSHR antag – Antagonists of the Thyroid Stimulating Hormone Receptor: HTS campaign; activity change, negative = inhibition, % at 11.5 µM; 0.2% of 330,000 active; Thyrotropin receptor (Homo sapiens), P16473; TSHR-expressing cells, TSH-stimulated cAMP HTRF, 2 h; stronger effect = lower value;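 active = activity change below a set negative limit, meaning inhibition stronger than a set level, cut at about -70% in these data; inconclusive = activity change between two set negative limits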; also: % is scaled to controls: 0 for no effect and ±100 for the full control effect
Target sequence (P16473 whole entry, looked up): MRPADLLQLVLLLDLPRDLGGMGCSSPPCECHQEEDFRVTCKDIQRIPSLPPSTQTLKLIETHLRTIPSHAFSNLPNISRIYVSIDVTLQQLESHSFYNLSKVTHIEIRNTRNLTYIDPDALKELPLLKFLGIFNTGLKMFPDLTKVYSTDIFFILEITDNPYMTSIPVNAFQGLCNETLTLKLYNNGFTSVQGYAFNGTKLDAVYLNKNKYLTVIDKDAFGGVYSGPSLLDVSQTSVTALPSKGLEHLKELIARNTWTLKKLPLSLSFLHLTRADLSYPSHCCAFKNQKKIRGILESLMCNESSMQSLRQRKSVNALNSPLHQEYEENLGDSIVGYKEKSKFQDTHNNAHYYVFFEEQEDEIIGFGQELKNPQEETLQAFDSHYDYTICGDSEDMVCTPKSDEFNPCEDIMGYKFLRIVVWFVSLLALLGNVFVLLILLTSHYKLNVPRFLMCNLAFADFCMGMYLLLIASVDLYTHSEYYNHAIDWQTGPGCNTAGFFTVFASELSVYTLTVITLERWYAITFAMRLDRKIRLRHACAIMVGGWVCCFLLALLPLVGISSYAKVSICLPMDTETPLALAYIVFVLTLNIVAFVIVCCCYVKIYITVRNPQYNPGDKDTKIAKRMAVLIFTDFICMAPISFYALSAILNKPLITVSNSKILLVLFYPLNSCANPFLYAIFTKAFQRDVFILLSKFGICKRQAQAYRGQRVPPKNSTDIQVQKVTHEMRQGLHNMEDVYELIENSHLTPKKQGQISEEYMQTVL
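Read-out is FRET at 665 nm (cryptate excitation 337 nm) from a cryptate-tagged anti-cAMP antibody, competed by cell cAMP against cAMP-d2. Compounds are tested on freshly harvested TSHR cells challenged with 4nM TSH (EC80) for 2 hours at 37 deg C.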
VDR inh – Inhibitors of the vitamin D receptor (VDR): qHTS; Vitamin D3 receptor (Homo sapiens), P11473; Potency, µM, for the others: max response, negative = inhibition, hits mostly inhibitors; VDR-SRC2-3 peptide fluorescence polarization, 2 h; AID 504847, 2011; 0.93% of 400,000 active; also: potency is read from the fitted curve at half-maximal effect; % is scaled to controls: 0 for no effect and ±100 for the full control effect
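After 23 nl compound addition and a short centrifugation, plates sat for 2 hours at ambient temperature; polarization of fluorescence then indicated loss of VDR binding to peptide SRC2-3.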
PLK1 PBD inh – qHTS for Inhibitors of PLK1-PDB (polo-like kinase 1 - polo-box domain): Primary Screen; Potency, µM, inactives show max response, negative = inhibition, hits mostly inhibitors; 2.8% of 360,000 active; AID 720504, 2013; Plk1 PBD binding of FITC phosphopeptide, fluorescence polarization; also: potency is read from the fitted curve at half-maximal effect; series mostly up to about 57 µM; % is scaled to controls: 0 for no effect and ±100 for the full control effect; nearly all actives have a fitted effect of over 65% in size
TSG101-PTAP inh – qHTS Assay for Iinhibitors of HIV-1 Budding by Blocking the Interaction of PTAP/TSG101; Fluorescence polarization, FITC-PTAP peptide / Tsg101 binding; Potency, µM (titrated, usually from 115 µM), for the others: at the top dose activity change, negative = inhibition, hits mostly inhibitors; 340,000 tested, under 10 active; AID 493005, 2010; active = well fitted inhibition curve with a large enough effect in the main read-out, with a control signal flat, not every such curve was filed as active; inconclusive = small, poorly fitted or top-dose-only effect, or effect the other way, or a change in a side signal; inactive = no such curve, though single readings can be large or run the other way; also: potency is read from the fitted curve at half-maximal effect; % of control where 0% means no effect
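FP read-out: FITC-PTAP peptide, 50 nM final, binding Tsg101 binding domain, 10 uM final; 20 min, r.t.; 10 mM HEPES pH 7.5, 0.15 M NaCl, 0.01% Tween 20, 3 mM EDTA, 0.1 mM TCEP.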
* marks the source's active call; other numbers are inactive results; ? = inconclusive; · = no result shown; ! = a repeat was not active. In the library only some 3.1% were active in any assay of this set; here they are far more common. Unless noted, calls follow the shape of the dose curve; as a rule, active = well fitted curve in the direction sought with a large enough effect; inconclusive = small, poorly fitted or top-dose-only effect, or another doubt; inactive = no such curve, though single readings can be large; an effect the other way counts as inactive or inconclusive.

SMILES	uPA generation	TSHR antag	VDR inh	PLK1 PBD inh	TSG101-PTAP inh
Cn1ncnc2c(=O)n(C)c(=O)nc1-2	1.1µM*	-4	-6%	?	3%
Cc1ccc2nc3sc(=O)sc3nc2c1	·	·	8.9µM*	·	·
CC(C)=CCOc1c2occc2cc2ccc(=O)oc12	-17%	-7	?	27µM*	-2%
C=C(C)[C@H]1[C@H]2OC(=O)[C@@H]1[C@]1(O)C[C@H]3O[C@]34C(=O)O[C@H]2[C@@]14C	·	·	20%	·	·
CC1(C(=O)O)CCCC2(C)c3cc(O)ccc3CCC12 (centres undefined)	10%	·	6%	-17%	-10%
CCCCN1C(=O)/C(=C\c2ccco2)C(=O)N(CCc2ccccc2)C1=O	0%	-5	148%	0.84µM*	-6%
CCNC(=O)O/N=C(\C)c1sc(-c2ccccc2)nc1C	-3%	15	-4%	24µM*	-4%
Cn1c(O)c(C=NCCc2c[nH]c3ccccc23)c(=O)n(C)c1=O	2%	-8	-21%	-8%	0%
OC[C@H]1O[C@@H](n2cnc3cc(Cl)c(Cl)cc32)[C@H](O)[C@@H]1O	8.9µM*	-6	-1%	0%	-1%
COc1ccc(CN2Cc3cnnn3-c3ccccc3C2C#N)cc1 (centres undefined)	5.6µM*	·	20µM*	-17%	-5%
O=C1C(I)=CC(=C(c2cc(I)c(O)c(I)c2)c2ccccc2C(=O)O)C=C1I	·	·	35µM*	·	·
C=C1C(=O)O[C@@H]2C[C@@H](C)[C@H]3C=CC(=O)[C@]3(O)C[C@@H]12	?	7	-27%	-7%	-2%
O=C(c1ccncc1)N1CCC[C@@]2(CCN(Cc3nccs3)C2)C1	·	·	1%	·	·
CN1Cc2c(ccc3c2OCO3)[C@@H]2[C@@H](O)Cc3cc4c(cc3[C@@H]21)OCO4	·	·	-1%	·	·
Brc1c(NC2=NCCN2)ccc2nccnc12	·	-20	45µM*	·	·
Cn1cccc1/C=C1/C(=O)NC(=O)N(Cc2ccc(F)cc2)C1=O	-6%	0	-15%	?	-5%
Clc1ccc(C(Cl)(Cl)Cl)c(Cl)c1	15%	4	1%	11µM*	-2%
CCCCCNc1c(C(=O)OCC)c(=O)[nH]c2ccccc12	-4%	-24	-18%	27µM*	-4%
CN(C)C(=O)CCc1ccc2c3c([nH]c2c1)[C@]1(CCC2CCCC2)[C@@H](C(=O)N2CCOCC2)C[C@H](CC(=O)NCCC2=CCCCC2)C(=O)N1CC3	?	-7	-2%	1%	-4%
CC(C)C1C(=O)N2CCC[C@H]2[C@]2(O)O[C@](NC(=O)[C@@H]3C=C4c5cccc6[nH]cc(c56)C[C@H]4N(C)C3)(C(C)C)C(=O)N12 (some centres undefined)	·	·	45µM*	·	·
Cc1nn(C)c(C)c1-c1cccc2c1CCC(N(C)C)C2 (centres undefined)	·	·	11%	·	·
CCOC(=O)N(c1ccccc1)P1(=S)OCC(C)O1 (centres undefined)	-19%	-2	5%	-7%	·
O=C(N[C@@H]1CN2CCC1CC2)c1cc(Cl)cc2[nH]cnc12	·	·	13%	·	·
O=C1NC(=O)N(Cc2ccc(F)cc2)C(=O)/C1=C\C=C\c1ccco1	-14%	-15	?	?	2%
N=C1/C(=C\c2ccc(OC(=O)c3ccccc3Cl)cc2)C(=O)N=C2SC(N3CCOCC3)=NN12	3%	-15	?	30µM*	-7%
SMILES	uPA generation	TSHR antag	VDR inh	PLK1 PBD inh	TSG101-PTAP inh
CCOc1ccc(C(C)=O)cc1Cc1c(O)[nH]c(=S)[nH]c1=O	-13%	37	?	30µM*	-4%
COc1ccc(O)c(/C=N/NC(=S)Nc2cccnc2)c1	11µM*	16	-12%	-9%	-1%
CCCCN1C(=O)/C(=C/C=C/c2ccco2)C(=O)NC1=S	-3%	-2	?	1.1µM*	18%
COc1ccc(N(CC(=O)Nc2ccccc2C(F)(F)F)C2=NC3CS(=O)(=O)CC3S2)cc1 (centres undefined)	?	-1	-21%	4%	0%
CC1CC(O)[C@]2(O)[C@]13CC(=O)OC[C@@]2(C)[C@@](C)(O)C(=O)C3 (some centres undefined)	·	·	13%	·	·
CC(C)C[C@H]1C(=O)N2CCCC2[C@]2(O)O[C@](NC(=O)[C@@H]3C=C4c5cccc6[nH]c(Br)c(c56)C[C@H]4N(C)C3)(C(C)C)C(=O)N12 (some centres undefined)	·	·	18µM*	·	·
C=CCNC(=O)c1onc(CCl)c1C(=O)OC	?	9	-10%	-16%	·
C=CCN1C(=O)/C(=C/c2cc(C)n(-c3ccccn3)c2C)C(=O)NC1=S	2%	2	-36%	2.4µM*	-2%
CCCCCCCCCCCCCCCCOC[C@@H](O)COP(=O)([O-])OCC[N+](C)(C)C	·	·	5%	·	·
C=C(C)[C@@]12OC3(c4ccccc4)O[C@@H]1[C@@H]1[C@@H]4O[C@]4(CO)[C@@H](O)[C@]4(O)C(=O)C(C)=C[C@H]4[C@@]1(O3)[C@H](C)[C@H]2OC(=O)/C=C/C=C/c1ccccc1	·	·	-1%	·	·
COc1ccc(CNC(=O)CSCc2cnn(-c3ccccc3)c2-n2cccc2)cc1OC	·	·	31%	·	·
CCC12C=CCN3CCC4(c5ccc(OC)cc5N(C)C4[C@@](O)(C(=O)OC)C1OC(C)=O)C32 (some centres undefined)	·	·	10%	·	·
CC(=O)c1sc(NC(=O)CCS(=O)(=O)c2ccc(C)cc2)nc1C	11µM*	-4	-7%	-1%	-7%
COc1ccc(-c2c([C@H]3[C@H]4C=CC[C@@H](C)[C@@H]4C(=O)N3Cc3ccccc3)ccc3ccccc23)cc1OC	?	-2	1%	-10%	-4%
CSc1ncc(/C=C2/C(=O)NC(=O)N(c3ccc(C)cc3)C2=O)cn1	5%	-2	40µM*	9.5µM*	-3%
CC(C)C[C@H](NC(=O)[C@H](Cc1ccccc1)NC(=O)CNC(=O)[C@@H](NC(=O)[C@@H](N)Cc1ccc(O)cc1)[C@H](C)O)C(=O)N[C@H](C(=O)O)[C@H](C)O	·	·	0%	·	·
N#CC1=C(N)Oc2c(c(=O)oc3ccccc23)C1c1ccc([N+](=O)[O-])o1 (centres undefined)	5%	3	?	21µM*	-1%
Cc1ccc(S(=O)(=O)Nc2ccc3c(c2)C(=O)N([C@H](C)CO)C[C@H](C)[C@@H](CN(C)Cc2ccc(-c4ccccc4)cc2)O3)cc1	?	-8	6%	4%	1%
NC(=NCCc1ccc(I)cc1)SCCCc1cnc[nH]1	·	·	2%	·	·
CC(C)NC(=O)N1CCCC2(CCN(C(=O)Oc3ccccc3)CC2)C1	·	·	-9%	·	·
CC[C@@]1(O)C(=O)OCc2c1cc1n(c2=O)-c2cc3ccccc3nc2C1	·	·	-2%	·	·
CCOc1ccc(N2C(=O)NC(=O)/C(=C/c3cnc(SC)nc3)C2=O)cc1	3%	-1	40µM*	11µM*	-7%
CC(C)NC(C)C(=O)c1ccc2ccccc2c1 (centres undefined)	5%	15	-3%	4%	1%

Bioassay records from PubChem.
